High-throughput results deposited in PubChem by several laboratories.
SUMO Mot1 rescue – yeast Mot1-301 growth rescue at high temperature, primary screen, SUMOylation pathway inhibitor project, S. cerevisiae, ATP luminescence, 38.5C. S. cerevisiae Mot1-301 growth rescue; percent above DMSO median, 100 means doubled. growth rescue, % at 18.8 µM. actives 1% (n = 320,000). AID 2716, 2010;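 active = every valid replicate shows activation above 250% relative to neutral control wells; inactive = the rest, any valid replicate at or below 250%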
NTR1 ag – agonists of human NTR1, primary screen, imaging, U2OS cells, beta-arrestin-GFP, high content | Neurotensin receptor type 1 (Homo sapiens), P30989 | NTR1-U2OS beta-arrestin-GFP spot imaging, agonist mode | actives 0.17% (n = 330,000) | activation, % at 20 µM;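 active = activation at or above 40% of the spot to cytoplasm intensity ratio, with at least 20 cells analyzed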
Target sequence (P30989 whole entry, looked up): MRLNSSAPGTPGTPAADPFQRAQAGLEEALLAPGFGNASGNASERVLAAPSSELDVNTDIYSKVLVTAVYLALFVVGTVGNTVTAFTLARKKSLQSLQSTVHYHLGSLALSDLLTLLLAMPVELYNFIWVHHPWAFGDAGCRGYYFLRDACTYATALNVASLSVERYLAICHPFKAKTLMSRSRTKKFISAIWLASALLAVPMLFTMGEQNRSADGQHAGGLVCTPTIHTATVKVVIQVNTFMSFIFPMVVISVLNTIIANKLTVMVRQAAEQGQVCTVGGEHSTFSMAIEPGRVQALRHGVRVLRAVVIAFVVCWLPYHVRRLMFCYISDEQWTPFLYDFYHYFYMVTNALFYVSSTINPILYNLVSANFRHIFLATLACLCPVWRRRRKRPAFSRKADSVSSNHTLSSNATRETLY
AHR act – AHR activators, primary screen, cell-based, luminescence, luciferase reporter, human; Aryl hydrocarbon receptor (Homo sapiens), P35869; AHR-responsive luciferase reporter cells; activation, % at 5 µM; actives 2.5% (n = 320,000); in the data active = activation above about 47%
NR3A LBD binder – binders of NR3A ligand-binding domain, primary screen, biophysical, differential scanning fluorimetry, uHTS; actives 2.5% (n = 340,000); Tm shift relative to glycine control, % at 25 µM; AID 1259313, 2017; Glutamate receptor ionotropic, NMDA 3A (GRIN3A) ligand-binding domain; NR3A LBD differential scanning fluorimetry, Tm shift; 0% = protein alone, 100% = glycine-bound protein;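 active = melting temperature shift of at least 10% of the positive control shift, at one fixed dose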
AI-2 QS modul – Vibrio harveyi AI-2 quorum sensing modulators, primary screen, JMH597 strain, luminescence/OD600 ratio; Vibrio harveyi JMH597 AI-2 luminescence/OD600 ratio, 9 h; active compounds read low; strain lacks LuxN and CqsS sensors; 0 = neutral-control median; activity change, % at 7.5 µM; actives 0.4% (n = 300,000); AID 2094, 2009; in the data active = activity change below about -75%, passing the limit was not always enough;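 also: luminescence divided by OD600 gain over 9 h not by final OD600 alone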
Cardio protect – cardioprotection against H2O2-induced cell death, primary screen, uHTS, H9c2 cells, ATPLite luminescence | protection from H2O2 cell death, % at 20 µM | H9c2 cardiomyocytes, H2O2 injury protection, 2 h | AID 588492, 2011 | actives 0.63% (n = 360,000);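 active = compounds giving at least 50% protection of heart cells from peroxide-induced death in the single-dose screen, raw or plate-pattern-corrected value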
Numbers stand for hits; - = inactive; . = no result shown. The list is not random: actives were taken first. Their share in the collection is about 6.2%.

SMILES | SUMO Mot1 rescue | NTR1 ag | AHR act | NR3A LBD binder | AI-2 QS modul | Cardio protect
Oc1ccc(Nc2nc(-c3ccccc3O)nc3ccccc23)cc1 | - | - | . | 36 | - | -
Nc1c(-c2ccccn2)cnn1-c1nc(-c2ccc(F)cc2)cs1 | - | - | 63 | - | - | -
N#Cc1cc(-c2ccccc2)nn1-c1ccccc1 | - | - | 68 | - | - | -
NC(=S)Nc1ccc(Oc2ccc(NC(N)=S)cc2)cc1 | - | - | - | 14 | - | -
COc1ccc(NC(=O)CN2C(=O)NC3(CCCCC3C)C2=O)cc1OC (stereo unspecified) | - | - | - | - | . | -
COc1ccc(C)cc1NC(=O)c1cc(C2CC2)nc2c1c(C)nn2C1CCS(=O)(=O)C1 (stereo unspecified) | . | . | . | - | . | -
O=S(=O)(c1cccs1)N1CCN(CC(O)COC2CCCc3ccccc32)CC1 (stereo unspecified) | - | - | - | - | - | -
Cc1cnc(C(=O)OCC(=O)N2c3ccccc3CC2C)cn1 (stereo unspecified) | - | - | - | - | - | -
CC(=O)N/N=C(\C)c1cccc(NC(=O)c2cccs2)c1 | - | - | - | - | - | -
COc1ccc(C(=O)Nc2ccc3[nH]ccc3c2)cc1 | - | - | - | 31 | - | -
Cc1ccccc1CNC(=O)C(=O)NCC1OCCCN1S(=O)(=O)c1cccs1 (stereo unspecified) | - | - | - | - | - | -
COc1cccc(-c2c(C(=O)N/N=C(\C)c3cccnc3)nnn2-c2nonc2N)c1 | - | - | 62 | - | - | -
O=C(Nc1nc(-c2cccs2)c(-c2ccccc2)s1)c1ccco1 | - | - | - | - | - | -
COC(=O)C1=C(C)N(CCc2ccc(OC)cc2)C(=O)C1 | - | - | - | - | - | 100.3
Cc1c(C(=O)Nc2nc(-c3ccccn3)cs2)oc2ccccc12 | - | - | 64.0 | - | . | 54.0
CC(C)NC(=O)N(C)C[C@H]1Oc2ccc(NS(=O)(=O)c3ccc(F)cc3)cc2C(=O)N([C@H](C)CO)C[C@@H]1C | - | - | - | - | . | -
CCCC(=O)Nc1ccc2oc(-c3ccc(OC)c(Br)c3)nc2c1 | - | - | - | - | - | -
OCCNc1nc(N2CCCC2)nc(N2CCCC2)n1 | - | - | - | - | - | -
COc1c(-c2ccc(O)c(O)c2)oc2cc(O)cc(O)c2c1=O | - | - | - | 16 | - | -
CCCCN1CCCCC1(C)C(=O)NCc1ccc2c(c1)OCO2 (stereo unspecified) | . | . | . | . | . | -
CC(=O)c1sc(N/N=C/c2cccc([N+](=O)[O-])c2)nc1C | - | - | - | - | - | -
Fc1ccc(NC(=S)NCCN2CCOCC2)cc1 | - | - | - | - | - | -
Nc1nc2c(ncn2[C@@H]2O[C@H](CNS(=O)(=O)C3CC3)[C@@H](O)[C@H]2O)c(=O)[nH]1 | . | . | . | . | . | -
Nc1ccc2c(c1)N1CCN=C1S2 | - | - | - | - | - | -
O=C(/C=C/c1ccccc1O)c1ccco1 | - | - | - | 23 | - | -
SMILES | SUMO Mot1 rescue | NTR1 ag | AHR act | NR3A LBD binder | AI-2 QS modul | Cardio protect
Cc1nc(N2CCC(C)CC2)c2c(C)c(C(=O)Nc3ccc4c(c3)OCCO4)sc2n1 | - | - | - | - | - | -
CC/C(C)=N/Nc1cccc([N+](=O)[O-])c1 | 275 | - | - | - | - | -
CCOC(=O)C1=CCC(c2ccccc2C(F)(F)F)N(S(=O)(=O)c2ccc(C)cc2)C1 (stereo unspecified) | . | . | . | . | . | -
NC(=O)CSc1ncc(-c2ccc([N+](=O)[O-])cc2)[nH]1 | - | - | - | - | - | -
NS(=O)(=O)c1ccc2nc(NC(=O)Nc3ccc(F)cc3)sc2c1 | - | - | - | 23.2 | - | -
O=C(COC(=O)c1ccc([N+](=O)[O-])s1)Nc1ccc(Cl)cn1 | - | - | - | - | - | 55
COc1ccc(NC(=O)CC2C(=O)N(c3cccc(OC)c3)C(=O)N2CCC(C)C)cc1 (stereo unspecified) | - | - | - | 11 | - | -
